PubChem BioAssay (NCATS)
Results filed as inconclusive are left out. Active and inactive are the calls of the source. The call rests on the fitted dose curve; in most records, active means well fitted curve in the direction sought with a large enough effect; inconclusive means small, poorly fitted or top-dose-only effect, or another doubt; inactive means no such curve, though single readings can be large; an effect the other way counts as inactive or inconclusive.

Molecular target: Protein phosphatase 1D (Homo sapiens) (UniProt O15297)
Sequence (O15297 whole entry, looked up): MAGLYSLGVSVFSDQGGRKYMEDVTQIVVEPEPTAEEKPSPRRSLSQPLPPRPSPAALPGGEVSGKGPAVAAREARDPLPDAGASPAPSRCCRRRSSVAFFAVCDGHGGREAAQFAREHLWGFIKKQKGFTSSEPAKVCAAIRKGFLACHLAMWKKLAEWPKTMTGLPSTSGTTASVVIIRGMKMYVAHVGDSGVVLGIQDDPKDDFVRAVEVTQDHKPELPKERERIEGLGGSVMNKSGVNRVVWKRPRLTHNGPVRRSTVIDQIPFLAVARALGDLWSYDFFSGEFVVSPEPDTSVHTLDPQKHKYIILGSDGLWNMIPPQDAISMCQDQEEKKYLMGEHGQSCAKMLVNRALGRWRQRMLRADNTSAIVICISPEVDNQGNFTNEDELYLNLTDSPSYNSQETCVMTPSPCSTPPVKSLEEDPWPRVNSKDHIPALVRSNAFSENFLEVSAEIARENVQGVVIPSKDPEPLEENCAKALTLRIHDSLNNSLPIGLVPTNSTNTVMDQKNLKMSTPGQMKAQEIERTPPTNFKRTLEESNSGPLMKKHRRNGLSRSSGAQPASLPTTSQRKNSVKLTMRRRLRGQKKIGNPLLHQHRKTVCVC
Assay: RapidFire Mass Spectrometry qHTS Assay for Modulators of WT P53-Induced Phosphatase 1 (WIP1) (AID 1347424);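 further: amount of dephosphorylated VEPPL-S-QETFS peptide product formed by WIP1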
Conditions: WIP1 dephosphorylation of phosphopeptide, RapidFire MS; series mostly up to 63 µM
Method in brief: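 Mass-spectrometric measurement of dephosphorylated peptide after a 5 min room-temperature reaction of 10 nM WIP1 with 2 uM phosphopeptide, following 1 h compound preincubation in 30 mM MgCl2 buffer.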

Structure (SMILES) | outcome
CC1(C)[C@@H]2CC[C@@]1(C)C(=O)C2 | inactive
CC(C)(C)NCC(O)COc1ccc(NC(=O)NC2CCCCC2)cc1 (stereo not given) | inactive
CCCCC/C(C=O)=C\c1ccccc1 | inactive
CC(=O)Oc1ccc(C2(c3ccc(OC(C)=O)cc3)C(=O)Nc3ccccc32)cc1 | inactive
CC[N+](CC)(CC)CCOc1ccc(/C=C/c2ccccc2)cc1 | inactive
CC(=O)O[C@@]12CO[C@@H]1C[C@H](O)[C@@]1(C)C(=O)[C@H](O)C3=C(C)[C@@H](OC(=O)[C@H](O)[C@@H](NC(=O)OC(C)(C)C)c4ccccc4)C[C@@](O)([C@@H](OC(=O)c4ccccc4)[C@H]21)C3(C)C | inactive
OCC(O)CN1CCN(c2ccccc2)CC1 (stereo not given) | inactive
COc1ccc2cc1Oc1ccc(cc1)C[C@H]1c3c(cc4c(c3Oc3cc5c(cc3OC)CCN(C)[C@@H]5C2)OCO4)CCN1C | inactive
C[C@H](N)[C@H](O)c1cccc(O)c1 | inactive
C[C@@H]1CCN(C(=O)[C@H](CCCN=C(N)N)NS(=O)(=O)c2cccc3c2NC[C@H](C)C3)[C@@H](C(=O)O)C1 | inactive
O=S(=O)(O)NC1CCCCC1 | inactive
O=C1NS(=O)(=O)c2ccccc21 | inactive
CC[C@@]1(c2ccccc2)NC(=O)N(C)C1=O | inactive
CC(=O)Nc1ccc(/C=N/NC(N)=S)cc1 | inactive
Cc1ncc(COP(=O)(O)O)c(C=O)c1O | inactive

Molecular target: Protein phosphatase 1D (Homo sapiens) (UniProt O15297)
Assay: Rhodamine-PBP qHTS Assay for Modulators of WT P53-Induced Phosphatase 1 (WIP1) (AID 1347425)
Conditions: recombinant WIP1, Rhodamine-PBP phosphate fluorescence, real-time; series mostly up to 57.5 µM
Method in brief: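 The read-out is the change in Rhodamine-PBP fluorescence (f1 - f0, ex 525/em 598 nm) as Pi is released, read each minute for 11 min. Final reaction: 5 nM WIP1, 10 uM phosphopeptide VEPPL-pS-QETFS, 10 uM Rh-PBP, 50 mM Tris-HCl pH 7.5, 30 mM MgCl2. Compound was preincubated with enzyme for 1 hour at room temperature.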

Structure (SMILES) | outcome
CC(=O)Oc1c(C)c(C)c2c(c1C)CC[C@@](C)(CCC[C@H](C)CCC[C@H](C)CCCC(C)C)O2 | inactive
O=C(O)[C@@H]1CSCN1 | inactive
NS(=O)(=O)c1cc2c(cc1C(F)(F)F)NC(Cc1ccccc1)NS2(=O)=O (stereo not given) | inactive
COc1cc2[nH]c(=O)[nH]c(=O)c2cc1OC | inactive
Nc1ccc(S(=O)(=O)Nc2ccccc2)cc1 | inactive
Oc1cn2c(n1)Nc1ccc(Cl)c(Cl)c1C2 | inactive
CC1(C)S[C@@H]2[C@H](NC(=O)Cc3ccccc3)C(=O)N2[C@H]1C(=O)O (tested in a mixture with another compound) | inactive
CCN(CC)CCNC(C(=O)OCCC(C)C)c1ccccc1 (stereo not given) | inactive
Cc1cc2nc3c(=O)[nH]c(=O)nc-3n(C[C@H](O)[C@H](O)[C@H](O)CO)c2cc1C | inactive
O=c1cc[nH]c(=O)[nH]1 | inactive
CCN(CC)C(=O)Nc1ccc(OCC(O)CNC(C)(C)C)c(C(C)=O)c1 (stereo not given) | inactive
CCCCOC(=O)c1ccc(O)cc1 | inactive
C[C@@H]1C[C@H]2[C@@H]3C[C@H](F)C4=CC(=O)C=C[C@]4(C)[C@@]3(F)[C@@H](O)C[C@]2(C)[C@@]1(O)C(=O)CO | inactive
O=C1Nc2ccc(Cl)cc2[C@@](C#CC2CC2)(C(F)(F)F)O1 | inactive
CC(O)COc1ccccc1 (stereo not given) | inactive
CC(C)(C)NCC(O)COc1ccc(NC(=O)NC2CCCCC2)cc1 (stereo not given) | inactive
CCCCC/C(C=O)=C\c1ccccc1 | inactive
CC(=O)Oc1ccc(C2(c3ccc(OC(C)=O)cc3)C(=O)Nc3ccccc32)cc1 | inactive
CC(=O)O[C@@]12CO[C@@H]1C[C@H](O)[C@@]1(C)C(=O)[C@H](O)C3=C(C)[C@@H](OC(=O)[C@H](O)[C@@H](NC(=O)OC(C)(C)C)c4ccccc4)C[C@@](O)([C@@H](OC(=O)c4ccccc4)[C@H]21)C3(C)C | inactive
OCC(O)CN1CCN(c2ccccc2)CC1 (stereo not given) | inactive
COc1ccc2cc1Oc1ccc(cc1)C[C@H]1c3c(cc4c(c3Oc3cc5c(cc3OC)CCN(C)[C@@H]5C2)OCO4)CCN1C | inactive
C[C@H](N)[C@H](O)c1cccc(O)c1 | inactive
O=S(=O)(O)NC1CCCCC1 | inactive
O=C1NS(=O)(=O)c2ccccc21 | inactive
CC[C@@]1(c2ccccc2)NC(=O)N(C)C1=O | inactive
CC(=O)Nc1ccc(/C=N/NC(N)=S)cc1 | inactive

Tested on: not listed separately
Assay: Primary qHTS for inhibitors of La Crosse Virus (LACV) - induced cell death in SH-SY5Y cells (AID 1508616);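 further: top concentration of the series differs between compounds; higher means more rescue of cells from virus-induced death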
Conditions: SH-SY5Y LACV cytopathicity rescue, ATP luminescence, 6 d; series mostly up to 4.29 µM
Method in brief: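 Screening measures cell viability in LACV-infected SH-SY5Y cultures. Compound was added before virus (0.01 MOI), and ATP was detected by luminescence 6 days later.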

Structure (SMILES) | outcome
CC(=O)Oc1c(C)c(C)c2c(c1C)CC[C@@](C)(CCC[C@H](C)CCC[C@H](C)CCCC(C)C)O2 | inactive
O=C(O)[C@@H]1CSCN1 | inactive
NS(=O)(=O)c1cc2c(cc1C(F)(F)F)NC(Cc1ccccc1)NS2(=O)=O (stereo not given) | inactive
COc1cc2[nH]c(=O)[nH]c(=O)c2cc1OC | inactive
Nc1ccc(S(=O)(=O)Nc2ccccc2)cc1 | inactive
Oc1cn2c(n1)Nc1ccc(Cl)c(Cl)c1C2 | inactive
CC1(C)S[C@@H]2[C@H](NC(=O)Cc3ccccc3)C(=O)N2[C@H]1C(=O)O (tested in a mixture with another compound) | inactive
CCN(CC)CCNC(C(=O)OCCC(C)C)c1ccccc1 (stereo not given) | inactive
Cc1cc2nc3c(=O)[nH]c(=O)nc-3n(C[C@H](O)[C@H](O)[C@H](O)CO)c2cc1C | inactive
c1ccc(CN(CC2=NCCN2)c2ccccc2)cc1 | inactive
Cc1cccc(Nc2cc(Cl)nc(SCC(=O)O)n2)c1C | inactive
O=c1cc[nH]c(=O)[nH]1 | inactive
CCN(CC)C(=O)Nc1ccc(OCC(O)CNC(C)(C)C)c(C(C)=O)c1 (stereo not given) | inactive
O=C(Oc1ccccc1C(=O)O)c1ccccc1O | inactive
CCCCOC(=O)c1ccc(O)cc1 | inactive
C[C@@H]1C[C@H]2[C@@H]3C[C@H](F)C4=CC(=O)C=C[C@]4(C)[C@@]3(F)[C@@H](O)C[C@]2(C)[C@@]1(O)C(=O)CO | inactive
O=C1Nc2ccc(Cl)cc2[C@@](C#CC2CC2)(C(F)(F)F)O1 | inactive

Structure (SMILES) | outcome
CC(O)COc1ccccc1 (stereo not given) | inactive
COc1ccc2c(c1)C(=O)N(CCc1ccc(S(=O)(=O)NC(=O)NC3CCCCC3)cc1)C(=O)C2(C)C | inactive
CC1(C)[C@@H]2CC[C@@]1(C)C(=O)C2 | inactive
CC(C)(C)NCC(O)COc1ccc(NC(=O)NC2CCCCC2)cc1 (stereo not given) | inactive
CCCCC/C(C=O)=C\c1ccccc1 | inactive
CC(=O)Oc1ccc(C2(c3ccc(OC(C)=O)cc3)C(=O)Nc3ccccc32)cc1 | inactive
CC[N+](CC)(CC)CCOc1ccc(/C=C/c2ccccc2)cc1 | inactive
CC(=O)O[C@@]12CO[C@@H]1C[C@H](O)[C@@]1(C)C(=O)[C@H](O)C3=C(C)[C@@H](OC(=O)[C@H](O)[C@@H](NC(=O)OC(C)(C)C)c4ccccc4)C[C@@](O)([C@@H](OC(=O)c4ccccc4)[C@H]21)C3(C)C | inactive
OCC(O)CN1CCN(c2ccccc2)CC1 (stereo not given) | inactive
COc1ccc2cc1Oc1ccc(cc1)C[C@H]1c3c(cc4c(c3Oc3cc5c(cc3OC)CCN(C)[C@@H]5C2)OCO4)CCN1C | inactive
C[C@H](N)[C@H](O)c1cccc(O)c1 | inactive
C[C@@H]1CCN(C(=O)[C@H](CCCN=C(N)N)NS(=O)(=O)c2cccc3c2NC[C@H](C)C3)[C@@H](C(=O)O)C1 | inactive
O=S(=O)(O)NC1CCCCC1 | inactive
O=C1NS(=O)(=O)c2ccccc21 | inactive
CC[C@@]1(c2ccccc2)NC(=O)N(C)C1=O | inactive
CC(=O)Nc1ccc(/C=N/NC(N)=S)cc1 | inactive
Cc1ncc(COP(=O)(O)O)c(C=O)c1O | inactive
